How the values were obtained:
Assay in all cases: DAPPL (digital affinity profiling via proximity ligation, sequencing); 10 mM Tris-HCl pH 7.5, 50 mM NaCl, 1 mM DTT, 4% glycerol, room temperature, 30 min; GST-TFs on glutathione beads, 16-mer random dsDNA library, 0.1% formaldehyde crosslink after washing; high values mean tight binding
Conditions in all cases: protein: recombinant; tags: N-terminal GST; dsDNA, one strand shown
FLI1 = molecular target: T1, FLI1 (Homo sapiens, UniProt Q01543 1-452)
T1 sequence: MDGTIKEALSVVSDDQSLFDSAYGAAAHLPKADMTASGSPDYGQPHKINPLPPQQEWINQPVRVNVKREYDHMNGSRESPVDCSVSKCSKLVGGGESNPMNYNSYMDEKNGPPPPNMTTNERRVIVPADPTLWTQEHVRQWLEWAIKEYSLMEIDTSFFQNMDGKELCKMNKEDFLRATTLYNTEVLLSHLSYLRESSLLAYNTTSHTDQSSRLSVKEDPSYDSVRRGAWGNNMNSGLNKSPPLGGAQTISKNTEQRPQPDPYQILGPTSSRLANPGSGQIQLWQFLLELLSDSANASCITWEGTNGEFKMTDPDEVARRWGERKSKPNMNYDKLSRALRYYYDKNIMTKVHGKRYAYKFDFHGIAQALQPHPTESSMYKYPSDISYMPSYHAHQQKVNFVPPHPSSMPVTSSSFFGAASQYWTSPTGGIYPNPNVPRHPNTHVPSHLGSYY
Outline: (§1)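 Sequencing on an Illumina NextSeq500 followed washing, crosslinking with 0.1% formaldehyde, proximity ligation (BsaI/T4 ligase, 1 h, 37 °C) and PCR amplification of pools that had been incubated for 30 min at room temperature with 200 nmole of a random double-stranded 16-mer DNA library in Tris/NaCl/DTT/glycerol buffer. Each pool held DNA-barcoded human transcription factors, expressed in yeast as GST fusions and captured on glutathione beads, plus a tag-only sample. Binding signal is a hexamer's read frequency for a factor divided by its frequency in the tag-only sample.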

ELK1 = molecular target: T2, ELK1 (Homo sapiens, UniProt P19419 1-428)
T2 sequence: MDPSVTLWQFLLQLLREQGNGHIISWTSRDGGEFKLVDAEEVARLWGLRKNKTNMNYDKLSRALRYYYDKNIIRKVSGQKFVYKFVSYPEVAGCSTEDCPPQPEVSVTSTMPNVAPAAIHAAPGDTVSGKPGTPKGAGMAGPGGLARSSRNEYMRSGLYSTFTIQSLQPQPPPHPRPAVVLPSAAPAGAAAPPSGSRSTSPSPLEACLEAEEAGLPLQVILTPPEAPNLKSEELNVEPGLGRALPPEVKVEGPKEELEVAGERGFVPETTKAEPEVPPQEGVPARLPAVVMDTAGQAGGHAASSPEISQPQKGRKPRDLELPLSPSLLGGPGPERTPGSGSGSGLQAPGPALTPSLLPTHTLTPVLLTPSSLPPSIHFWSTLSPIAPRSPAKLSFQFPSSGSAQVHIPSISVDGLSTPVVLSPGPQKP
Outline: as §1

GABPA = molecular target: T3, GABPA (Homo sapiens, UniProt Q06546 1-454)
T3 sequence: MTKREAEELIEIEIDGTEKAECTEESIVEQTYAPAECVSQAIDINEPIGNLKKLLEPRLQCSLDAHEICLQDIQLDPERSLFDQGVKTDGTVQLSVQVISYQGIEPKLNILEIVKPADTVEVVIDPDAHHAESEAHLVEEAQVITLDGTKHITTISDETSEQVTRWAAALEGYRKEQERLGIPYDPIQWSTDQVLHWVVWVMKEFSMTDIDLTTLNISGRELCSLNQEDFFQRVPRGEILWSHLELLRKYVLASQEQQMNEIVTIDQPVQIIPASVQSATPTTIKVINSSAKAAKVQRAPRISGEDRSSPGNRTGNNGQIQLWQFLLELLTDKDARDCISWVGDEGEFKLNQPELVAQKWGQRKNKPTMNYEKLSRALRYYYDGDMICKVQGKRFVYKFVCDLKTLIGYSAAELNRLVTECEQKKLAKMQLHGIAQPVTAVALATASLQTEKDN
Outline: as §1

ERG = molecular target: T4, ERG (Homo sapiens, UniProt P11308 1-479)
T4 sequence: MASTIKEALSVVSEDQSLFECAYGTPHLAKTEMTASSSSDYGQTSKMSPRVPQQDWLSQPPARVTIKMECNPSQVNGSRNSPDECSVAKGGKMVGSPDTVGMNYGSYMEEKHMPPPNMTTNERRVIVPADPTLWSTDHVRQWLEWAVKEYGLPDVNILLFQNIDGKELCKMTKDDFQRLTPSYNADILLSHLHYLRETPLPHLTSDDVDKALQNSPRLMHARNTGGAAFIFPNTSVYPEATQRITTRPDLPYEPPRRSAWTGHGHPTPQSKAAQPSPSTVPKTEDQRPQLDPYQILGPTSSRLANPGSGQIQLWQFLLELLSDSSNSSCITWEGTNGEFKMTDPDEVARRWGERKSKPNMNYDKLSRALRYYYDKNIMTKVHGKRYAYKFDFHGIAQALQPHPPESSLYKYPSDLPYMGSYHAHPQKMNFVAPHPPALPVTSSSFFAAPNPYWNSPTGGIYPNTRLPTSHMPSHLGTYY
Outline: as §1

ELF1 = ELF1 (Homo sapiens, UniProt P32519 1-619)
ELF1, sequence (P32519 whole entry): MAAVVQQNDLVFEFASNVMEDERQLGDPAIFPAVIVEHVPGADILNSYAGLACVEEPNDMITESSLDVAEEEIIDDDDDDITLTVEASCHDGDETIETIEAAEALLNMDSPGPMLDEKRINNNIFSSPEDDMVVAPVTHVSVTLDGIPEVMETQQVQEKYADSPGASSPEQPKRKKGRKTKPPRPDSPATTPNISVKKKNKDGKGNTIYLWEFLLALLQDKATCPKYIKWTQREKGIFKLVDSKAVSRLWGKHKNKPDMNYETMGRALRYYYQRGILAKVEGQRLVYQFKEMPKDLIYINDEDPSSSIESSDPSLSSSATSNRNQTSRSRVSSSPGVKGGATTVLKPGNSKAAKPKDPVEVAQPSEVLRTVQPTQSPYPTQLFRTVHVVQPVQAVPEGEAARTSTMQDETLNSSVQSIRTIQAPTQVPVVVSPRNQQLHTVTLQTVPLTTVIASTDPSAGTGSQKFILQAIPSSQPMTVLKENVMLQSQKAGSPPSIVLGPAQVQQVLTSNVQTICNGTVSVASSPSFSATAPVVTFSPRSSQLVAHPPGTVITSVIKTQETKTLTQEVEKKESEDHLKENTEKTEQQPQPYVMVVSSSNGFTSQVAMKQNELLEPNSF
Outline: as §1

EHF = molecular target: T5, EHF (Homo sapiens, UniProt Q9NZC4 1-300)
T5 sequence: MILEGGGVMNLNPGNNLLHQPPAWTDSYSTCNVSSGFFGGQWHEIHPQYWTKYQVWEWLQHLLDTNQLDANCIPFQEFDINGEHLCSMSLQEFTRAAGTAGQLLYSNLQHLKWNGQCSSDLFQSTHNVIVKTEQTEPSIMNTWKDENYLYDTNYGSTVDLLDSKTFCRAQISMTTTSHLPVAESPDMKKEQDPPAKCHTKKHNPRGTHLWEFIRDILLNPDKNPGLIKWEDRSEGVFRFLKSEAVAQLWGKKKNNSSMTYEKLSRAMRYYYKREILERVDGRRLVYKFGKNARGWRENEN
Outline: as §1

SPI1 = SPI1 (Homo sapiens, UniProt P17947 1-270)
Outline: as §1

SPIB = SPIB (Homo sapiens, UniProt Q01892 1-262)
SPIB, sequence (Q01892 whole entry): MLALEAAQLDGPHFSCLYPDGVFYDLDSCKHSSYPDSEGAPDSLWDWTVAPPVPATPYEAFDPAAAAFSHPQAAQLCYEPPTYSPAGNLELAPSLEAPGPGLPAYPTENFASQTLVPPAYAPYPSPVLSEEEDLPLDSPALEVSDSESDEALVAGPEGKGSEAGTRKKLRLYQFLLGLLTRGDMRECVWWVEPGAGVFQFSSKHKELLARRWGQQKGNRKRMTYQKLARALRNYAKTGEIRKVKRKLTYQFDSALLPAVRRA
Outline: as §1

ELK3 = molecular target: T6, ELK3 (Homo sapiens, UniProt P41970 1-407)
T6 sequence: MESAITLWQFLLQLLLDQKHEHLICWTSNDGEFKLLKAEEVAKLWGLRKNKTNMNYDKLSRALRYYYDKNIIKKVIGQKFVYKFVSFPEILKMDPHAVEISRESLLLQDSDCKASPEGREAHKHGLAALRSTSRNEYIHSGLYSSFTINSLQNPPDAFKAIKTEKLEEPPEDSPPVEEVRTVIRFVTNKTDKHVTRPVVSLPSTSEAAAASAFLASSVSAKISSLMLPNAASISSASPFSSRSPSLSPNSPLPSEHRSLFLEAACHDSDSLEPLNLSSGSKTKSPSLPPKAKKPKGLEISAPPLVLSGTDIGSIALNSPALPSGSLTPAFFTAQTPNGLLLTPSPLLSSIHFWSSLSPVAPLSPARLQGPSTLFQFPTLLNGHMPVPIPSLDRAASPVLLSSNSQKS
Outline: as §1

FEV = molecular target: T7, FEV (Homo sapiens, UniProt Q99581 1-238)
T7 sequence: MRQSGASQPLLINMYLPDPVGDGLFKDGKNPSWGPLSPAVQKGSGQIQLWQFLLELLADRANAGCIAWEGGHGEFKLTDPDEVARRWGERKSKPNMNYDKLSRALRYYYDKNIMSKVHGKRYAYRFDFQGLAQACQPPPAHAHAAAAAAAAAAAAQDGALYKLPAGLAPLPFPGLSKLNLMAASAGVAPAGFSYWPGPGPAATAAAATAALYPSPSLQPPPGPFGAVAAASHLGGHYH
Outline: as §1

ETV5 = ETV5 (Homo sapiens, UniProt P41161 1-510)
ETV5, sequence (P41161 whole entry): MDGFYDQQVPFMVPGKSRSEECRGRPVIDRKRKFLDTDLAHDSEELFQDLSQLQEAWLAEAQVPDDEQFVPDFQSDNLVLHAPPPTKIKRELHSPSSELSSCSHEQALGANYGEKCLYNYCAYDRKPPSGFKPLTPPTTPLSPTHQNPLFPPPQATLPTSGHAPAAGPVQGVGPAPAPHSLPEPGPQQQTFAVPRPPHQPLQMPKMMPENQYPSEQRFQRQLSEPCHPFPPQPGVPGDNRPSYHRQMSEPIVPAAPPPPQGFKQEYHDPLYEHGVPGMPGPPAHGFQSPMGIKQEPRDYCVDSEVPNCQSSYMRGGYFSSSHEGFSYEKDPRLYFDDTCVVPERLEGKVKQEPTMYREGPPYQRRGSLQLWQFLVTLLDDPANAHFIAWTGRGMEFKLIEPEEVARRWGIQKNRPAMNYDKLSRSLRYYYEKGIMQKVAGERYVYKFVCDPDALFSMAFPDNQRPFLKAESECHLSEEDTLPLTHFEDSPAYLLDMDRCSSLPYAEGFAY
Outline: as §1

SPIC = molecular target: T8, SPIC (Homo sapiens, UniProt Q8N5J4 1-248)
T8 sequence: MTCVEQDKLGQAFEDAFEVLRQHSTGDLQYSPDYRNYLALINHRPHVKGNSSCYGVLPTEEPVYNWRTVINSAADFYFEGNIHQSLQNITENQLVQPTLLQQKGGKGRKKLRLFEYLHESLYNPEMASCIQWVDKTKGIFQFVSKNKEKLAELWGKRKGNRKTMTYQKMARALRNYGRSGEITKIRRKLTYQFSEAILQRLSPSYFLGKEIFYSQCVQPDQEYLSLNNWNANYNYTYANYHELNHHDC
Outline: as §1

ELF4 = ELF4 (Homo sapiens, UniProt Q99607 1-663)
ELF4, sequence (Q99607 whole entry): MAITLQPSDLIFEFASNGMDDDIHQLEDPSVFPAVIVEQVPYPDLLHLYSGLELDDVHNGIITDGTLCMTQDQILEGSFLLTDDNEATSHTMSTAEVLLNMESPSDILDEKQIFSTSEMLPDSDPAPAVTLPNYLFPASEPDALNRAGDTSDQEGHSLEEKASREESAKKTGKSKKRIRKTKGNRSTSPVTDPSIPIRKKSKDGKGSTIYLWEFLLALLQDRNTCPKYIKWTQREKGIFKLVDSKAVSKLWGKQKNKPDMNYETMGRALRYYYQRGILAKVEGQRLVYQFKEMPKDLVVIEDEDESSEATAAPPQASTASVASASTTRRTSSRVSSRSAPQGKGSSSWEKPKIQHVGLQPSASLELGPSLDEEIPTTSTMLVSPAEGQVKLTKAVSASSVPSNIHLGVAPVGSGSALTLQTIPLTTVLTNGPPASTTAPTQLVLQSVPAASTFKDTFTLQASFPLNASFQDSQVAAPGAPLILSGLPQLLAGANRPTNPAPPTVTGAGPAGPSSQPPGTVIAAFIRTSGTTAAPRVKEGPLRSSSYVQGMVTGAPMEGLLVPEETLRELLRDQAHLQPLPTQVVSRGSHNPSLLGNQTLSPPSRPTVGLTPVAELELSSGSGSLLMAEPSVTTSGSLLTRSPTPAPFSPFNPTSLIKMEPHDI
Outline: as §1

ELK4 = molecular target: T9, ELK4 (Homo sapiens, UniProt P28324-2 1-405)
T9 sequence: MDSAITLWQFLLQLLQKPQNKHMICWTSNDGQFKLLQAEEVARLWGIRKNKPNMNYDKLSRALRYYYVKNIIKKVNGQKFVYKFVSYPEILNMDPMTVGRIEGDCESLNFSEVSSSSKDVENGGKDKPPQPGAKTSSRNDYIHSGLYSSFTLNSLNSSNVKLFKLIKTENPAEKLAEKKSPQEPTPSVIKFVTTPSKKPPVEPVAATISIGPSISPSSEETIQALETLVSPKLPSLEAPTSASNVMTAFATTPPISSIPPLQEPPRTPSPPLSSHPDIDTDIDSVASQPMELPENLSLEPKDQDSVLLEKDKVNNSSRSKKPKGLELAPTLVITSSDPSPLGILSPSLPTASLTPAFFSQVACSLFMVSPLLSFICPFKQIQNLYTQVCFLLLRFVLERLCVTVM
Outline: as §1

ETV2 = molecular target: T10, ETV2 (Homo sapiens, UniProt O00321 1-342)
T10 sequence: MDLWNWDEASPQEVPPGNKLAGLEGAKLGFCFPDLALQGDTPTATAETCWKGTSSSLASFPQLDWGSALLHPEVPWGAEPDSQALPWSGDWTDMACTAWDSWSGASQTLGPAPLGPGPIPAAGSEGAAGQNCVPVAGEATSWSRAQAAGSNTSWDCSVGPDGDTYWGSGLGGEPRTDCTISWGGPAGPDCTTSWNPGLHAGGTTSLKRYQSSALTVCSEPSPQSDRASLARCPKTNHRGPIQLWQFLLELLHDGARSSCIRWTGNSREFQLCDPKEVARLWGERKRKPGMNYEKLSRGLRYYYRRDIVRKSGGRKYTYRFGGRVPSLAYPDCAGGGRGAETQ
Outline: as §1

ELF3 = molecular target: T11, ELF3 (Homo sapiens, UniProt P78545 1-371)
T11 sequence: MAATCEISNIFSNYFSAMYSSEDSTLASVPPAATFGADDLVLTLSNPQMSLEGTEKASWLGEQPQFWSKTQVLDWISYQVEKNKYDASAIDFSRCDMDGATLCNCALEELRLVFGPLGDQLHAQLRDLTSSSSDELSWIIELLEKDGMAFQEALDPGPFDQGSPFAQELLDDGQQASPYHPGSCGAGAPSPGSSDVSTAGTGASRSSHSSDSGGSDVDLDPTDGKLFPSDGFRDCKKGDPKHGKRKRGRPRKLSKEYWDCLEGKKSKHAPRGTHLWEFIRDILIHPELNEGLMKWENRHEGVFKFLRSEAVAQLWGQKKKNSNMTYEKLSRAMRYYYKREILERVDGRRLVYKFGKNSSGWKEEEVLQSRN
Outline: as §1

ETV1 = ETV1 (Homo sapiens, UniProt P50549 1-477)
ETV1, sequence (P50549 whole entry): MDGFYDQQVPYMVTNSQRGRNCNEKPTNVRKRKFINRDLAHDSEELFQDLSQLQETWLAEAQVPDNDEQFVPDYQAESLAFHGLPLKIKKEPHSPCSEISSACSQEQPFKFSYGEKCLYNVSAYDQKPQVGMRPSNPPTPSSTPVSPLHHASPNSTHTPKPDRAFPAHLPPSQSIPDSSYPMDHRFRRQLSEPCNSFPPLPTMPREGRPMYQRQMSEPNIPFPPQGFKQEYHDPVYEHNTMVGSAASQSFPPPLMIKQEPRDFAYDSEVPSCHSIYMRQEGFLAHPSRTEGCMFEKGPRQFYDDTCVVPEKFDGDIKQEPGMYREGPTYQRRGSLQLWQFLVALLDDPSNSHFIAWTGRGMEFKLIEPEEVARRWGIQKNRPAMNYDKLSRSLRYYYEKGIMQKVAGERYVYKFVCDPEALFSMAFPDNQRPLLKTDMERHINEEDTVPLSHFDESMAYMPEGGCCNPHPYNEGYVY
Outline: as §1

Row | Sequence | binding signal (FLI1) | binding signal (ELK1) | binding signal (GABPA) | binding signal (ERG) | binding signal (ELF1) | binding signal (EHF) | binding signal (SPI1) | binding signal (SPIB) | binding signal (ELK3) | binding signal (FEV) | binding signal (ETV5) | binding signal (SPIC) | binding signal (ELF4) | binding signal (ELK4) | binding signal (ETV2) | binding signal (ELF3) | binding signal (ETV1)
1 | CAACTG | 1.18 fold enrichment (6-mer frequency, TF over GST control) | 1.15 fold enrichment (6-mer frequency, TF over GST control) | 1.15 fold enrichment (6-mer frequency, TF over GST control) | 1.2 fold enrichment (6-mer frequency, TF over GST control) | 1.27 fold enrichment (6-mer frequency, TF over GST control) | 1.17 fold enrichment (6-mer frequency, TF over GST control) | 1.05 fold enrichment (6-mer frequency, TF over GST control) | 1.13 fold enrichment (6-mer frequency, TF over GST control) | 1.09 fold enrichment (6-mer frequency, TF over GST control) | 1.14 fold enrichment (6-mer frequency, TF over GST control) | 1.11 fold enrichment (6-mer frequency, TF over GST control) | 1.13 fold enrichment (6-mer frequency, TF over GST control) | 1.07 fold enrichment (6-mer frequency, TF over GST control) | 1.21 fold enrichment (6-mer frequency, TF over GST control) | 1.23 fold enrichment (6-mer frequency, TF over GST control) | 1.26 fold enrichment (6-mer frequency, TF over GST control) | 1.19 fold enrichment (6-mer frequency, TF over GST control)
2 | GGATGT | 1.5 fold enrichment (6-mer frequency, TF over GST control) | 1.7 fold enrichment (6-mer frequency, TF over GST control) | 1.39 fold enrichment (6-mer frequency, TF over GST control) | 1.82 fold enrichment (6-mer frequency, TF over GST control) | 1.44 fold enrichment (6-mer frequency, TF over GST control) | 1.74 fold enrichment (6-mer frequency, TF over GST control) | 1.53 fold enrichment (6-mer frequency, TF over GST control) | 1.61 fold enrichment (6-mer frequency, TF over GST control) | 1.65 fold enrichment (6-mer frequency, TF over GST control) | 2.08 fold enrichment (6-mer frequency, TF over GST control) | 1.77 fold enrichment (6-mer frequency, TF over GST control) | 1.41 fold enrichment (6-mer frequency, TF over GST control) | 1.39 fold enrichment (6-mer frequency, TF over GST control) | 1.36 fold enrichment (6-mer frequency, TF over GST control) | 1.44 fold enrichment (6-mer frequency, TF over GST control) | 1.61 fold enrichment (6-mer frequency, TF over GST control) | 1.69 fold enrichment (6-mer frequency, TF over GST control)
3 | CCACCC | 1.17 fold enrichment (6-mer frequency, TF over GST control) | 1.28 fold enrichment (6-mer frequency, TF over GST control) | 1.28 fold enrichment (6-mer frequency, TF over GST control) | 1.21 fold enrichment (6-mer frequency, TF over GST control) | 1.23 fold enrichment (6-mer frequency, TF over GST control) | 1.31 fold enrichment (6-mer frequency, TF over GST control) | 1.22 fold enrichment (6-mer frequency, TF over GST control) | 1.31 fold enrichment (6-mer frequency, TF over GST control) | 1.23 fold enrichment (6-mer frequency, TF over GST control) | 1.17 fold enrichment (6-mer frequency, TF over GST control) | 1.25 fold enrichment (6-mer frequency, TF over GST control) | 1.21 fold enrichment (6-mer frequency, TF over GST control) | 1.32 fold enrichment (6-mer frequency, TF over GST control) | 1.38 fold enrichment (6-mer frequency, TF over GST control) | 1.3 fold enrichment (6-mer frequency, TF over GST control) | 1.37 fold enrichment (6-mer frequency, TF over GST control) | 1.16 fold enrichment (6-mer frequency, TF over GST control)
